“And” between values parts separate entries of the source, which are not always exact repeats. Identical values can stand only once. Results filed as inconclusive are left out. Where a structure was tested more than once in an assay, its records may differ in their call. The source made the active and inactive calls. Unless noted, calls come from the whole dose curve; as a rule, active = well fitted curve in the direction sought with a large enough effect in the repeat runs; inconclusive = weak or mixed curves; inactive = no such curve, though single readings can be large; an effect the other way counts as inactive or inconclusive.
Key:
[1] = qHTS assay to identify small molecule antagonists of the peroxisome proliferator-activated receptor delta (PPARd) signaling pathway - cell viability counter screen (AID 743213); note: nearly all actives have a fitted effect of over 50% in size
Method in brief: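 PPARd-bla HEK293H cells were treated with compounds plus agonist L165041 (300 nM final) for 17 h at 37 C. Viability was then read in the same wells by CellTiter-Glo luminescence after 30 min at room temperature.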

[2] = biological target: Bile acid receptor (Homo sapiens) (UniProt Q96RI1); experiment: qHTS assay to identify small molecule antagonists of the farnesoid-X-receptor (FXR) signaling pathway (AID 743217; active = well fitted inhibition curve with a large enough effect in the signal ratio in the repeat runs, not every such curve was filed as active; the % refers to the signal ratio)
Chain of Bile acid receptor (Homo sapiens) (Q96RI1 whole entry, looked up): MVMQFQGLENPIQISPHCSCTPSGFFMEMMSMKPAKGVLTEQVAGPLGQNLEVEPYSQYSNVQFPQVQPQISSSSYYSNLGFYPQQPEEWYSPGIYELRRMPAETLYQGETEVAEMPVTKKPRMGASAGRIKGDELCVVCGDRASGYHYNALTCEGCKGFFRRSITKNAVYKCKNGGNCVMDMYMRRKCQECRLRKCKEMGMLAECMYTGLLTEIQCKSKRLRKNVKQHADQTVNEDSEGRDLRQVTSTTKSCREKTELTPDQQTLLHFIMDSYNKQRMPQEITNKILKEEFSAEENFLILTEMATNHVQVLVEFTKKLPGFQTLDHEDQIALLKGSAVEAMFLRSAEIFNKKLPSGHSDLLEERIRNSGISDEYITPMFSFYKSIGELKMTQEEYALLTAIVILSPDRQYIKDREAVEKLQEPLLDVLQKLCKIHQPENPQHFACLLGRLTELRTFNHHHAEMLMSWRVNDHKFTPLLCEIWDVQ
Method in brief: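 Test compounds are pin-transferred onto FXR-bla HEK 293T cells, then chenodeoxycholic acid is added at 50 uM final. After 16 h at 37 °C, LiveBLAzer B/G substrate is applied for 2 h at room temperature and fluorescence read.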

[3] = qHTS assay to identify small molecule agonists of the farnesoid-X-receptor (FXR) signaling pathway - cell viability counter screen (AID 743218); note: nearly all actives have a fitted effect of over 45% in size
Method in brief: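 Quantitative HTS counter screen measuring ATP-based viability via CellTiter-Glo luminescence in HEK 293T cells carrying a UAS-driven beta-lactamase reporter, after 16 h compound exposure at 37 C.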

[4] = biological target: Bile acid receptor (Homo sapiens) (UniProt Q96RI1); experiment: qHTS assay to identify small molecule agonists of the farnesoid-X-receptor (FXR) signaling pathway (AID 743220; active = well fitted activation curve with a large enough effect in the signal ratio in the repeat runs, not every such curve was filed as active; the % refers to the signal ratio)
Method in brief: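 FXR-UAS-bla HEK 293T cells carrying a UAS-driven beta-lactamase reporter were plated for 5 h at 37C/5% CO2, then exposed to DMSO-dissolved Tox21 10K compounds for 16 h at 37C. A LiveBLAzer B/G FRET substrate was loaded for 2 h at room temperature before fluorescence reading.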

[5] = qHTS assay to identify small molecule antagonists of the farnesoid-X-receptor (FXR) signaling pathway - cell viability counter screen (AID 743221; active = well fitted cell-killing curve with a large enough effect in the repeat runs, not every such curve was filed as active; note: nearly all actives have a fitted effect of over 50% in size)
Method in brief: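 Quantitative HTS of the Tox21 10K library run in parallel with the beta-lactamase reporter read. HEK 293T cells carrying a UAS-driven bla reporter got compound and 50 uM CDCA (final) for 16 h; ATP-based luminescence followed.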

[6] = biological target: Vitamin D3 receptor (Homo sapiens) (UniProt P11473); experiment: qHTS assay to identify small molecule antagonists of the vitamin D receptor (VDR) signaling pathway (AID 743223; active = well fitted inhibition curve with a large enough effect in the signal ratio in the repeat runs, not every such curve was filed as active; the % refers to the signal ratio)
Chain of Vitamin D3 receptor (Homo sapiens) (P11473 whole entry, looked up): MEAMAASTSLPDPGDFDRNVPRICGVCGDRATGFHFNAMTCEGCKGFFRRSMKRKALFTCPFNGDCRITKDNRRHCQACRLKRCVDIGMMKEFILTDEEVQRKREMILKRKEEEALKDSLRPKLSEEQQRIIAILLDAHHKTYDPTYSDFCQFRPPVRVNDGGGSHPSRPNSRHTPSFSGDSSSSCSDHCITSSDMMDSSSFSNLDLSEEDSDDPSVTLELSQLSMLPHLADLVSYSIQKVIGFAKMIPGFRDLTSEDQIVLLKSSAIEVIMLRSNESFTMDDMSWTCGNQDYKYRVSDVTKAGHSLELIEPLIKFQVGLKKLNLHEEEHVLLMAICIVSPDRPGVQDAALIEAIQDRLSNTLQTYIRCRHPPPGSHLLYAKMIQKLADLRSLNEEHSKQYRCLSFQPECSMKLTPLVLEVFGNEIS
Method in brief: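 Fluorescence from LiveBLAzer B/G FRET substrate, read after 2 h at room temperature, reflects beta-lactamase reporter activity in VDR-bla cells treated 16 h at 37C with compounds and agonist 1alpha,25-dihydroxyvitamin D3 (3 nM final).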

[7] = qHTS assay to identify small molecule agonists of the vitamin D receptor (VDR) signaling pathway - cell viability counter screen (AID 743224); note: nearly all actives have a fitted effect of over 50% in size; note: potency is the fitted concentration of half-maximal effect
Method in brief: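 CellTiter-Glo viability readout on VDR-bla cells, measured after 16 h of compound treatment at 37C in the same wells.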

[8] = qHTS assay to identify small molecule antagonists of the vitamin D receptor (VDR) signaling pathway - cell viability counter screen (AID 743225); note: nearly all actives have a fitted effect of over 50% in size
Method in brief: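 Cells (VDR-UAS-bla HEK 293T) are plated, rested 4 h at 37C, dosed with compound and 3 nM final 1-alpha,25-dihydroxy vitamin D3, and incubated 16 h. Viability is taken from CellTiter-Glo luminescence in the reporter wells.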

[9] = qHTS assay to identify small molecule agonists of the NFkB signaling pathway - cell viability counter screen (AID 1159515; calls by dose curve; note: series mostly up to about 61 µM; nearly all actives have a fitted effect of over 55% in size)
Method in brief: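 Tox21 library compounds were tested for cytotoxicity against NFkB-bla ME-180 cells during a 5 hr exposure at 37 C. CellTiter-Glo luminescence served as the viability read-out.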

[10] = qHTS assay to identify small molecule agonists of the endoplasmic reticulum stress response signaling pathway (AID 1159516; active = well fitted activation curve with a large enough effect in the signal ratio in the repeat runs, not every such curve was filed as active; the % refers to the signal ratio)
Method in brief: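 Fluorescence at 460 and 530 nm (405 nm excitation) reports beta-lactamase from an ER stress response element in HeLa cells treated 5 hr at 37 C.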

[11] = qHTS assay to identify small molecule agonists of the endoplasmic reticulum stress response signaling pathway - cell viability counter screen (AID 1159517; calls by dose curve)
Method in brief: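 Steps: seed 1,500 ESRE-bla HeLa cells per well; incubate overnight at 37 C, 5% CO2; add compounds in DMSO for 5 hr; run FRET substrate 2 hr RT; add CellTiter-Glo, wait 30 min, read luminescence.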

[12] = qHTS assay to identify small molecule antagonists of the retinoid-related orphan receptor gamma (ROR-gamma) signaling pathway - cell viability counter screen (AID 1159520); note: nearly all actives have a fitted effect of over 50% in size
Method in brief: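 Tet-on ROR gamma CHO cells were given compounds for 2 hr, then doxycycline hyclate at 1 uM final, and incubated 16 hr at 37 C. Viability was measured as ATP content by CellTiter-Glo luminescence.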

[13] = biological target: Nuclear receptor ROR-gamma (Homo sapiens) (UniProt P51449); experiment: qHTS assay to identify small molecule antagonists of the retinoid-related orphan receptor gamma (ROR-gamma) signaling pathway (AID 1159521; note: nearly all actives have a fitted effect of over 50% in size; note: potency is the fitted concentration of half-maximal effect)
Method in brief: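 RORγ antagonism is scored from reduced reporter luminescence in Tet-on CHO cells. Induction used 1 uM final doxycycline hyclate for 16 h at 37 C, following a 2 h compound exposure.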

[14] = qHTS assay to identify small molecule agonists of the AP-1 signaling pathway - cell viability counter screen (AID 1159525; calls by dose curve; note: nearly all actives have a fitted effect of over 55% in size)
Method in brief: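 Same-well cytotoxicity counter screen of the Tox21 10K library in ME-180 cells. The readout is ATP-dependent luminescence after 5 h compound treatment. Data are normalised to DMSO and tetra n-octyl ammonium bromide controls.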

[15] = qHTS assay to identify small molecule agonists of the AP-1 signaling pathway (AID 1159526; calls by dose curve)
[16] = qHTS assay to identify small molecule agonists of the RXR signaling pathway - cell viability counter screen (AID 1159529)
Method in brief: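 Cell viability is measured by CellTiter-Glo luminescence, 30 min at room temperature, in wells already read for beta-lactamase. Engineered HEK 293T cells (RXR-alpha-UAS-bla) are dosed 16 hr at 37 C. Tetraoctyl ammonium bromide serves as positive control.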

[17] = biological target: Peroxisome proliferator-activated receptor delta (Homo sapiens) (UniProt Q03181); experiment: qHTS assay to identify small molecule agonists of the peroxisome proliferator-activated receptor delta (PPARd) signaling pathway (AID 743212; calls by dose curve)
Chain of Peroxisome proliferator-activated receptor delta (Homo sapiens) (Q03181 whole entry, looked up): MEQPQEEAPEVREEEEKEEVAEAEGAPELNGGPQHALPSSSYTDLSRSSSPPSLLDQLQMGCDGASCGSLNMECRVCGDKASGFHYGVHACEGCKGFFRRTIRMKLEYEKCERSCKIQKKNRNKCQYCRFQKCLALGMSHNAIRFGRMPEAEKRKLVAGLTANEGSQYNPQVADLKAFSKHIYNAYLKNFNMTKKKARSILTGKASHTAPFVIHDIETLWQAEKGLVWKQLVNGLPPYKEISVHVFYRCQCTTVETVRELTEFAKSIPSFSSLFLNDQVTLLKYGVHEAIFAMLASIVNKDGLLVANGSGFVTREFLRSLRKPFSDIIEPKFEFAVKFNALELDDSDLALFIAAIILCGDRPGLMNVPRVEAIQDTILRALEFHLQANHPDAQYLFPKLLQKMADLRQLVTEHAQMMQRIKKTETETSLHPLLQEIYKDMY
Method in brief: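 Read-out: beta-lactamase FRET fluorescence after 2 h room-temperature incubation with LiveBLAzer B/G substrate. Cells were HEK293H carrying a UAS-bla reporter for PPARd, treated at 37 C with DMSO-dissolved compounds.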

[18] = biological target: Vitamin D3 receptor (Homo sapiens) (UniProt P11473); experiment: qHTS assay to identify small molecule agonists of the vitamin D receptor (VDR) signaling pathway (AID 743222; calls by dose curve)
Method in brief: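 Tox21 cell reporter format: VDR-bla line, 16 h compound exposure in 5% CO2 at 37C, then fluorescence intensity after 2 h with LiveBLAzer B/G FRET substrate.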

[19] = biological target: Peroxisome proliferator-activated receptor delta (Homo sapiens) (UniProt Q03181); experiment: qHTS assay to identify small molecule antagonists of the peroxisome proliferator-activated receptor delta (PPARd) signaling pathway (AID 743215; active = well fitted inhibition curve with a large enough effect in the signal ratio in the repeat runs, not every such curve was filed as active; the % refers to the signal ratio;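 note: cells stimulated with agonist L165041 at 300 nM final during compound exposure; series mostly up to about 62 µM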)
Method in brief: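 Here, a reporter line (HEK293H, beta-lactamase under a UAS) measures PPARd signaling. Compounds are tested against agonist L165041 at 300 nM final concentration over 17 h at 37 C, with fluorescence read after substrate.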

Measured: Potency

O=[N+]([O-])/N=C1\NCCN1Cc1ccc(Cl)nc1
inactive: [1] | [2] | [3] | [4] | [5] | [6] | [7] | [8] | [9] | [10] | [11] | [12] | [13] | [14] | [15] | [16]

C=C(C)C#N
inactive: [17] | [1] | [2] | [3] | [4] | [5] | [18] | [6] | [7] | [8] | [9] | [10] | [11] | [12] | [13] | [14] | [15]

CSc1nc(NC(C)C)nc(NC(C)C)n1
inactive: [1] | [3] | [5] | [18] | [6] | [7] | [8] | [9] | [10] | [11] | [12] | [13] | [14] | [15] | [16]

CC(C)(O)C(=O)Nc1ccc([N+](=O)[O-])c(C(F)(F)F)c1
inactive: [1] | [3] | [5] | [7] | [8] | [9] | [10] | [11] | [12] | [14] | [15] | [16]
active: [13] 19.7 µM

N#CC(c1ccccc1)c1ccccc1
inactive: [17] | [1] | [2] | [4] | [5] | [6] | [7] | [8] | [9] | [10] | [11] | [12] | [13] | [14] | [15]

CCOP(=S)(OCC)OP(=S)(OCC)OCC
inactive: [17] | [1] | [4] | [5] | [7] | [8] | [9] | [10] | [11] | [12] | [13] | [14] | [15] | [16]

CCN(CC)C(=O)C(C)Oc1cccc2ccccc12 (configuration not stated)
inactive: [17] | [2] | [3] | [4] | [5] | [7] | [8] | [9] | [10] | [11] | [12] | [13] | [14] | [15]

N#Cc1nn(-c2c(Cl)cc(C(F)(F)F)cc2Cl)c(N)c1S(=O)C(F)(F)F (configuration not stated)
24.7 µM (active) and inactive: [7]
inactive: [17] | [4] | [5] | [18] | [6] | [9] | [10] | [11] | [12] | [14] | [15] | [16]
active: [13] 7.74 µM and 16.8 µM

O=C(O)c1nn(Cc2ccc(Cl)cc2Cl)c2ccccc12
inactive: [3] | [5] | [18] | [7] | [8] | [9] | [10] | [11] | [12] | [13] | [14] | [15] | [16]

CCOS(=O)(=O)OCC
inactive: [17] | [1] | [19] | [3] | [5] | [18] | [6] | [7] | [8] | [9] | [10] | [11] | [12] | [13] | [14] | [15]

Source: PubChem BioAssay (Tox21)
